# This is a sample that favours compounds with a hit; in the whole collection about 4.1% have one here.
# tim23-1 inh: growth inhibitors of tim23-1 mutant yeast. AID 463212. hit rate 1.3% among 330,000. S. cerevisiae tim23-1 growth, BacTiter-Glo luminescence, 24 h. inhibition, % at 20 µM;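 active means growth inhibition of the mutant yeast at or above 50%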;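 further: temperature-sensitive mutant grown at 25 °C; plate controls were DMSO-treated mutant yeast for no effect and medium wells lacking yeast for full effect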
# NALP1 inh: blocks the NALP1 inflammasome reconstituted in yeast | S. cerevisiae NALP1/ASC/caspase-1 growth, X-gal OD620, 72 h | inhibition, % at 10 µM | hit rate 0.61% among 280,000 | AID 2071; in the data active means inhibition mostly above about 24%, no sharp cut-off; inactive means mostly below about 32%
# PfHsp90 set2: reduces growth (ATP signal) of yeast expressing P. falciparum Hsp90; hit rate 0.32% among 310,000; S. cerevisiae expressing PfHsp90, BacTiter-Glo ATP, 48 h; yeast lacking PDR1 and PDR3 efflux regulators; inhibition, % at 9.4 µM;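 active means every replicate shows inhibition above about 80%, whatever the replicate mean, limit read from the data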;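 further: 0% = DMSO neutral controls and 100% = 20 µM radicicol positive controls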
# TIM10 inh: growth inhibitors of TIM10 yeast strain. S. cerevisiae TIM10 strain growth, BacTiter-Glo luminescence, 24 h. inhibition, % at 10 µM. hit rate 1.4% among 330,000;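 active means inhibition of 40% or more at the single tested concentration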;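 further: wild-type TIM10 isogenic control strain grown at permissive 25 °C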
# tim10-1 inh: inhibits growth of tim10-1 mutant yeast; inhibition, % at 20 µM; S. cerevisiae tim10-1 ts strain growth, BacTiter-Glo, 24 h; hit rate 2.2% among 330,000; AID 463190;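 active means inhibition of at least 40%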;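 further: mutant grown at 25 °C; 0% = DMSO wells with yeast and 100% = wells holding no yeast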
# NALP3 yeast inh: NALP3 inhibition in yeast | Yeast reconstituted NLRP3/ASC/caspase-1, beta-gal luminescence, 24 h | inhibition, % at 10 µM | hit rate 0.39% among 330,000 | AID 2825;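 active means inhibition of 50% or more; inactive means inhibition below 50%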;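 further: plate controls were induced DMSO wells for no effect and uninduced yeast grown without galactose for full effect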
# tim10-1 conf: confirmation of tim10-1 mutant yeast growth inhibitors. shares compounds with tim10-1 inh. S. cerevisiae tim10-1 ts strain growth, BacTiter-Glo, 24 h. inhibition, % at 20 µM. hit rate 56% among 7,400. AID 463213;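 active means inhibition of yeast growth at or above a set limit in either of two repeat tests at 20 µM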;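 further: tim10-1 mutant grown at permissive 25 °C to find synthetic lethal compounds; 0% = DMSO yeast wells and 100% = medium wells without yeast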
# Numbers without * were called inactive; / = not tested or not shown.
SMILES,tim23-1 inh,NALP1 inh,PfHsp90 set2,TIM10 inh,tim10-1 inh,NALP3 yeast inh,tim10-1 conf
O=C(CCNc1ccc(Cl)c(C(F)(F)F)c1)c1ccco1,28,-2,1,21,43*,15,22
COCCCNC(=O)c1c(N)n(/N=C/c2ccccn2)c2nc3ccccc3nc12,8,8,-7,29,42*,-2,27
COc1ccc(C(=O)NCCc2nc3cc([N+](=O)[O-])ccc3n2C)cc1,28,20,-14,34,55*,24,38*
O=C(NC(=S)Nc1ccccc1N1CCCC1)c1ccc([N+](=O)[O-])cc1,49,6,20,34,57*,21,42*
CN(C)CCCN(C(=O)c1ccc2c(c1)OCCO2)c1nc2cc3c(cc2s1)OCO3,8,29,19,7,10,10,/
COc1ccc(C(C(=O)NC2CCCCC2)N(C(=O)c2ccco2)c2ccccc2C(C)=O)cc1 (stereo not drawn),18,13,16,-6,20,-13,/
COc1cc2c(cc1OC)C(COc1cccc(C(F)(F)F)c1)NCC2 (stereo not drawn),40,14,1,40,47*,24,47*
O=Cc1cn[nH]c1-c1ccccc1,7,-15,3,2,0,8,/
Oc1c(Cl)cc(Cl)cc1CNc1ccc(Br)cn1,34,-13,-17,17,55*,-9,63*
CN(C(=S)NC(=O)c1ccc(Cl)cc1)C1CCCCC1,24,2,7,31,42*,38,10
O=[N+]([O-])c1cc(CN2CCOCC2)c2cccnc2c1O,/,-2,/,/,/,/,/
Cc1nn(C(C)(C)C)c(OC(=O)c2ccc3c(c2)OCO3)c1S(=O)(=O)c1ccccc1,43,1,2,31,46*,28,35*
COC(=O)c1cn(-c2ccccc2)nc1-c1ccc(OC)c(OC)c1,38,9,-11,15,42*,21,9
Brc1ccc2ncnc(NCc3ccco3)c2c1,5,-8,-12,14,22,5,/
CS(=O)(=O)N1CCC(C(=O)Nc2cccc(Br)c2)CC1,5,17,-21,-3,4,13,/
Cn1c(CSc2nnc(SCc3ccccc3)s2)nc2ccccc21,41,-5,-4,37,56*,-3,42*
CN(C)S(=O)(=O)c1ccc(N=Cc2c(C(F)(F)F)[nH][nH]c2=O)cc1,0,0,/,1,8,-9,/
COc1cccc(N2C(=O)C(c3ccccc3)=C(c3nc4ccccc4s3)C2NC(C)=O)c1 (stereo not drawn),19,8,-18,39,49*,2,42*
Cc1ccccc1C(=O)NNC(=S)NC(=O)c1cccs1,24,-5,-33,34,53*,18,21
CSc1nc(N)nc(-c2cccs2)c1C#N,49,-8,-28,13,48*,-11,36*
CC1(C(=O)OCC(=O)Nc2cc(S(=O)(=O)N3CCOCC3)ccc2Cl)CC1(Cl)Cl (stereo not drawn),/,/,-1,/,/,/,/
CC1(C)Cc2c(cnn2-c2cccc(F)c2)C(NC(=O)CCc2cnccn2)C1 (stereo not drawn),10,12,-1,15,19,5,/
CCOC(=O)C1CCCN(C(=O)c2ccc(CS(=O)(=O)c3ccc(C)cc3)o2)C1 (stereo not drawn),6,3,27,6,13,5,/
C/C(=N/NC(=O)c1cc(-c2ccc(Cl)s2)[nH]n1)c1ccco1,11,/,/,-13,-59,11,/
COc1ccc(-c2n[nH]c(C)c2-c2cc(OC)ccc2O)cc1,7,-5,-13,2,18,-9,/
SMILES,tim23-1 inh,NALP1 inh,PfHsp90 set2,TIM10 inh,tim10-1 inh,NALP3 yeast inh,tim10-1 conf
Cc1ccnc(NC(=O)c2ccc(S(=O)(=O)N3CCCCCC3)cc2)c1,39,/,40,5,29,47,/
Cc1ccc(C(=O)c2oc3ccc(Cl)cc3c2NC(=O)CN2CCN(C)CC2)cc1,23,11,15,3,49*,27,17
O=C(Nc1cccc([N+](=O)[O-])c1)c1ccccc1,25,31,-64,12,-33,26,/
O=C(CSCc1ccccc1Cl)NNC(=S)Nc1ccccc1,26,4,12,28,49*,24,43*
O=C(Nc1ccc(F)cc1)Nc1ccc(Cl)cn1,5,-2,8,-6,18,14,/
CC(C)c1ccc(N=c2c([N+](=O)[O-])nn(-c3ccc4c(c3)OCCO4)n2O)cc1,30,8,3,24,22,-28,/
CCOC(=O)CS(=O)(=O)c1ccccc1,12,-11,16,7,7,-16,/
CC(C)COC(=O)n1c(=O)oc2cc(S(=O)(=O)N3CCCCC3)ccc21,42,4,/,37,41*,10,38*
O=C(c1cccs1)N1CCc2ccccc21,25,25,-22,7,-3,15,/
Cc1ccc(F)c(Cn2cnc3c(cnn3C(C)(C)C)c2=O)c1Cl,47,/,-57,7,27,16,/
O=C(CCC1CCCCC1)NCc1ccccn1,10,24,-7,13,19,10,/
Cc1cc(=O)n2c3c(sc2n1)C(=O)N(Cc1ccccc1)C3=O,29,8,/,21,40*,15,34*
CCSc1nnc(NC(=O)CN2C(=O)N(C)C3(CCCCC3)C2=O)s1,9,/,15,10,97*,25,13
COc1ccc(Cl)cc1NC(=O)CSc1nnc(COc2ccccc2)n1N,-3,30,-13,-1,18,-7,/
N/C(=N\OC(=O)c1ccc2c(c1)OCO2)c1ccncc1,-1,/,5,-5,13,-7,/
O=C(CN1CCOCC1)N/N=C/c1c(O)ccc2ccccc12,49,4,-13,22,46*,28,5
Cc1cc(C(=O)N2CCc3c([nH]c4ccccc34)C2c2cccc(Cl)c2)nn1C (stereo not drawn),35,-4,-22,17,-5,10,/
CCOC(=O)C1CCN(c2cc3c(cc2NC(=O)c2ccccc2Cl)n(C)c(=O)n3C)CC1,33,4,-23,3,49*,20,-4
Cc1ccc(C(C)C)c(OCCCN2C(=O)NC(C)(C)C2=O)c1,18,1,/,7,43*,0,22
O=c1[nH][nH]c(-c2ccccc2O)c1C(C[N+](=O)[O-])c1ccccc1 (stereo not drawn),42,/,12,36,45*,31,31
O=C1Nc2cc(C(=O)N3CCN(c4ccccn4)CC3)ccc2S/C1=C\c1ccccc1,42,1,-8,30,42*,22,-8

# Source: PubChem BioAssay
